PubChem BioAssay

Assay: optical density change of DRC41 E. coli – strain DRC41, OD650, 24 h, E. coli filamentation project, primary screen (AID 1093);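 also: MC1000 strain lacking acrAB efflux and sulA so SOS filamentation is blocked; test concentration not given here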
Conditions: E. coli DRC41 growth, higher = more signal, called active from +8 up or from −8 down

z-score, inactive:
COc1cc2c(cc1OC)CN(C(=O)[C@@H]1[C@H]3C(=O)O[C@H](c4ccccc4)[C@H](c4ccccc4)N3[C@H](c3ccc(OCCO)cc3)[C@@]13C(=O)Nc1ccc(C#CC4(O)CCCCCC4)cc13)CC2 2.32
C=C(/C(=C/C[C@H](OC(C)=O)c1cccc(OCCO)c1)c1cnc2ccccc2c1)C(C)C 0.172
OCCCC1=CC(c2ccc(CN3CCCC3)cc2)N(Cc2sc3ccccc3c2Cl)CC1 (stereo not given) -0.271
CCOC(=O)C[C@H]1[C@H](OC(=O)c2ccccc2-c2ccccc2)[C@@H](NC(=O)C2CCCCC2)c2cc(OCCCO)ccc2N1C(=O)Cc1ccc(OC)cc1 -1.05
CN1C(=O)C2C=CC(C(O)c3cccc4ccccc34)N(N3CCCCC3)C2C1=O (stereo not given) -1.09
CC1=C([C@H](O)CCc2ccccc2)[C@H](CO)[C@@H]2C(=O)N(C)C(=O)[C@@H]2C1 1.3
O=C1O[C@@H](c2ccccc2)[C@@H](c2ccccc2)N2[C@@H](c3ccc(OCCO)cc3)[C@]3(C(=O)Nc4ccccc43)[C@@H](C(=O)O)[C@H]12 0.852
C=C(/C(=C/C[C@@H](OC(C)=O)c1cccc(OCCO)c1)c1cc(C(=O)OC)ccc1OC)C(C)C 0.251
CCOC(=O)C[C@H]1[C@H](OC(=O)c2cc3ccccc3oc2=O)[C@@H](NC(=O)c2ccc(-c3ccccc3)cc2)c2cc(OCCCO)ccc2N1C(=O)c1ccc2ccccc2n1 -0.0642
CC[C@H]1C2=C3C(CC[C@H]4C(OCc5ccc(F)cc5C(F)(F)F)OC[C@](C)([C@@H]34)N(C(=O)OC(C)(C)C)C2)C(COC)C1COC (stereo not given in full) -0.773
C=CCOC(=O)[C@H]1[C@@H]2C(=O)O[C@@H](c3ccccc3)[C@@H](c3ccccc3)N2[C@@H](c2ccc(OCCOC(=O)[C@H]3C[C@H]4C(=O)N[C@@H](CCCCNC(C)=O)C(=O)N4[C@H]3c3ccc(O)cc3)cc2)[C@]12C(=O)Nc1ccccc12 3.05
[N-]=[N+]=Nc1ccccc1[C@@H]1OC(c2ccc(OCCCO)cc2)=N[C@]1(Cc1ccccc1)C(=O)NCC(O)CO (stereo not given in full) 1.05
COc1ccc(C(O)C2C=CC3C(=O)N(c4ccccc4)C(=O)C3N2Nc2ccc([N+](=O)[O-])cc2)cc1 (stereo not given) -0.909
O=C1OCC=C[C@H]2OC34C=CCN(Cn5nnc6ccccc65)C(=O)[C@H]3N(CCCO)C(=O)[C@@H]4[C@@H]12 (stereo not given in full) 1.93
CCC[C@@H]1C[C@@]1(CCC)[C@@H](NC(=O)OCc1ccccc1)c1ccc(-c2ccccc2)cc1 0.0945
CC(C)(C)OC(=O)CC[C@@]1(C(=O)NCc2ccccc2)N=C(c2ccc(OCCCO)cc2)O[C@@H]1c1ccccc1N=[N+]=[N-] 0.516
COCCCNC(=O)[C@]1(CCS(=O)(=O)c2ccccc2)N=C(c2ccc(OCCCO)cc2)O[C@@H]1c1ccccc1CN=[N+]=[N-] 0.773
C=C(COC)/C(=C/C[C@H](OC(=O)c1ccncc1)c1ccccc1OCCO)c1cnc2ccccc2c1 0.395
O=C(NCC(F)(F)F)[C@@H]1c2ccccc2C(=O)N(Cc2cc(F)cc(C(F)(F)F)c2)[C@H]1c1ccc(CO)cc1 0.463
Cc1ccccc1C(O)C1C=CC2C(=O)N(C)C(=O)C2N1N(c1ccccc1)c1ccccc1 (stereo not given) -0.717
COCCOC(=O)N1C(=O)[C@@]2(c3cc(C#CC4=CCCCC4)ccc31)[C@H](C(N)=O)[C@H]1C(=O)O[C@H](c3ccccc3)[C@H](c3ccccc3)N1[C@@H]2c1ccccc1OCCO -0.0839
C[N+](C)(C)CCCCCCNC(=O)[C@H]1C[C@H]2C(=O)NCC(=O)N2[C@H]1c1ccc(O)cc1 0.376
O=C1OCC=C[C@H]2OC34C=CCN(Cc5ccccc5)C(=O)[C@H]3N(CCCCCCO)C(=O)[C@@H]4[C@@H]12 (stereo not given in full) 2.11
COc1ccc(-c2nc(-c3ccccc3)c3c(c2C)CO[Si]3(C(C)C)C(C)C)cn1 -1.5
COCCOC(=O)N1C(=O)[C@@]2(c3cc(C#CC4(O)CCCCCC4)ccc31)[C@H](c1ccc(O)cc1)N1[C@H](c3ccccc3)[C@H](c3ccccc3)OC(=O)[C@H]1[C@@H]2C(=O)NC[C@H](O)c1ccccc1 -0.639
[N-]=[N+]=NCc1ccccc1C[C@@]1(C(=O)NCc2ccccc2)N=C(c2ccc(OCCCO)cc2)O[C@@H]1c1ccccc1N=[N+]=[N-] 0.213
[N-]=[N+]=NCc1ccccc1C[C@@]1(C(=O)N2CCOCC2)N=C(c2ccc(OCCCO)cc2)O[C@@H]1c1ccccc1 0.386
COc1ccc(NC(=O)O[C@H]2[C@H](OC(=O)Nc3ccccc3)[C@H](OC(=O)Nc3ccccc3)[C@@H](OC)O[C@@H]2CO)cc1 -0.873
COCCOC(=O)N1C(=O)[C@@]2(c3ccccc31)[C@H](C(=O)N1CCN(c3ncccn3)CC1)[C@H]1C(=O)O[C@H](c3ccccc3)[C@H](c3ccccc3)N1[C@@H]2c1ccc(O)cc1 1.48
CCCCO[C@H]1C[C@H]2C(I)=C[C@@H]1C(=O)[C@]21CO1 -1.25
COc1ccc(CN(C2=CC[C@@]3(C(N)=O)C(=O)C(Cl)=C(Cl)C(=O)[C@@]3(C#N)C2)S(=O)(=O)c2ccc(Br)cc2)cc1 1.29
CCCCN1CC=CC23O[C@@H]4/C=C\CCC(C)OC(=O)C4[C@H]2C(=O)N(C(CO)C(C)C)[C@@H]3C1=O (stereo not given in full) -0.318
[N-]=[N+]=NCc1ccccc1C[C@]1(C(N)=O)N=C(c2ccc(OCCCO)cc2)O[C@H]1c1ccccc1 1.22
C=CCNC(=O)[C@H]1[C@@H]2C(=O)O[C@@H](c3ccccc3)[C@@H](c3ccccc3)N2[C@@H](c2ccc(O)cc2)[C@]12C(=O)Nc1ccc(C#CC3(O)CCCCCC3)cc12 -1.08
NCCCCCNC(=O)[C@@H]1C[C@@H]2C(=O)NCC(=O)N2[C@@H]1c1cccc(OCCO)c1 2.01
